The supplement of paper PMC10849652
Of roughly 7,900 targets only a part is listed; those with a hit were picked by preference. About 0.6% of all pairs of compound and target were hits.

Experiments:
Test in all cases: log2 fold change, soluble protein after heating vs DMSO (PISA); higher = thermal stabilisation; K562 cells, 10 uM, 30 min; active = over 0.2 and 3.5 SD of the protein, either way, in both replicates (recomputed)
[1] = compound: C1=CC=C(C=C1)[C@H](COC2=CC3=C(C=C2)NC(=O)N3)NC(=O)C4=CC=CN(C4=O)CC5=CC(=C(C=C5)F)F
Method in brief: (§1)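 K562 cells at 2×10^6 cells/mL were given 10 μM compound for 30 min. Aliquots then went through 3 min of heating across 48°C-58°C, were pooled, and were extracted in PBS with 0.5% NP-40 at 4°C, and the supernatant after 21,000xg for 90 min was quantified by TMTpro 16plex LC-MS/MS with channel sums equalised. Thermal stability relative to control samples, from duplicates, is given as log2 fold change.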

[2] = compound: CC1=C(SC2=C1C(=N[C@H](C3=NN=C(N32)C)CC(=O)N)C4=CC=C(C=C4)Cl)C
Method in brief: as §1

[3] = compound: CC1=C2C(=CC=C1)N=C(N(C2=O)C3=CC=CC=C3C)CN4C=NC5=C(N=CN=C54)N
Method in brief: as §1

[4] = compound: Cc1sc2c(c1C)C(c1ccc(Cl)cc1)=N[C@@H](CC(=O)OC(C)(C)C)c1nnc(C)n1-2
Method in brief: as §1

[5] = compound: c1ccc([C@@H]2C[C@H]2NC2CCNCC2)cc1
Method in brief: as §1

Measured: log2 fold change

PDCD4 (UniProt Q53EL6)
Chain of UniProt Q53EL6 (Q53EL6 whole entry, looked up): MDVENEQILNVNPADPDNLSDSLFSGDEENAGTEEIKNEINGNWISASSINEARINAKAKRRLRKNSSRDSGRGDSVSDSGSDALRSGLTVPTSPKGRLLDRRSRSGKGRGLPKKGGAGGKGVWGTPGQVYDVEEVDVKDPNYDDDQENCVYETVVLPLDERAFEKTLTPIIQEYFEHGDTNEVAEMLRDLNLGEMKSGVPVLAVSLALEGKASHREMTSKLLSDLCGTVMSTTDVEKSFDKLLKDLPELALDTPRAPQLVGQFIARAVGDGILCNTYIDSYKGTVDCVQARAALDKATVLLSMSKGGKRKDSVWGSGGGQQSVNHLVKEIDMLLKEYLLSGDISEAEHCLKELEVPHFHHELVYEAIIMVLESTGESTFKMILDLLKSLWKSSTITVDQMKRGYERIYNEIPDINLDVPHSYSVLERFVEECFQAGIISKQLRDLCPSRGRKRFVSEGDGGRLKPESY
inactive: [1] -0.055 | [2] 0.002 | [3] 0.053 | [4] -0.167 | [5] -0.003

PTP4A1 (UniProt Q93096)
Chain of UniProt Q93096 (Q93096 whole entry, looked up): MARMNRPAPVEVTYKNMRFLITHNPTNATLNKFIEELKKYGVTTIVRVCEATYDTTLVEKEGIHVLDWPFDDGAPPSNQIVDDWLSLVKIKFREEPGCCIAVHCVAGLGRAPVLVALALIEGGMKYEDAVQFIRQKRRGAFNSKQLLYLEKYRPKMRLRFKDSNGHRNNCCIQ
inactive: [1] -0.002 | [2] 0.109 | [3] 0.037 | [4] 0.001 | [5] -0.031

PYGL (UniProt P06737)
Chain of UniProt P06737 (P06737 whole entry, looked up): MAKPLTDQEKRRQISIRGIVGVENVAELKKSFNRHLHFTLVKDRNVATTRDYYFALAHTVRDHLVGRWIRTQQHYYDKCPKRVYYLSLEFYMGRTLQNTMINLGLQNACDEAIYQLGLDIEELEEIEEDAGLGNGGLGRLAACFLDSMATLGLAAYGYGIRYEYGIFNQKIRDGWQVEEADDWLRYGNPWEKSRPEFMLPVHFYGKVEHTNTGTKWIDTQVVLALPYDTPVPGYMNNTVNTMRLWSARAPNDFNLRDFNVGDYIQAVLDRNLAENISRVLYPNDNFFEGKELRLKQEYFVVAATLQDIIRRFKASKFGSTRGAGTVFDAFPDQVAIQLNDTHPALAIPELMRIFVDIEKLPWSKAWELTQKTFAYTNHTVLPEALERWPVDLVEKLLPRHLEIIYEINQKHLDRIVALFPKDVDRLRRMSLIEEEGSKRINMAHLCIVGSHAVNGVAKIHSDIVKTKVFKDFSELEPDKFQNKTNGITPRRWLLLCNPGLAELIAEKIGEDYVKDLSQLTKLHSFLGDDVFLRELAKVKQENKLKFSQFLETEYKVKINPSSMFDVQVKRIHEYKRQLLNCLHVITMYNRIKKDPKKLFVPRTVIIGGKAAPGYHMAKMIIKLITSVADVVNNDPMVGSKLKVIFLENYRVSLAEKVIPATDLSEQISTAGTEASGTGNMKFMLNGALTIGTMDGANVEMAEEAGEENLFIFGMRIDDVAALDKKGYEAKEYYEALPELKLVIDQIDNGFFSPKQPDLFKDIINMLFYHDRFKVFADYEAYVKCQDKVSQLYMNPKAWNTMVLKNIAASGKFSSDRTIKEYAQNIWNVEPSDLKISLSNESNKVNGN
inactive: [1] 0.006 | [2] 0.047 | [3] 0.026 | [4] 0.006 | [5] -0.032

PKN1 isoform 2 (UniProt Q16512)
Chain of UniProt Q16512 (Q16512 whole entry, looked up): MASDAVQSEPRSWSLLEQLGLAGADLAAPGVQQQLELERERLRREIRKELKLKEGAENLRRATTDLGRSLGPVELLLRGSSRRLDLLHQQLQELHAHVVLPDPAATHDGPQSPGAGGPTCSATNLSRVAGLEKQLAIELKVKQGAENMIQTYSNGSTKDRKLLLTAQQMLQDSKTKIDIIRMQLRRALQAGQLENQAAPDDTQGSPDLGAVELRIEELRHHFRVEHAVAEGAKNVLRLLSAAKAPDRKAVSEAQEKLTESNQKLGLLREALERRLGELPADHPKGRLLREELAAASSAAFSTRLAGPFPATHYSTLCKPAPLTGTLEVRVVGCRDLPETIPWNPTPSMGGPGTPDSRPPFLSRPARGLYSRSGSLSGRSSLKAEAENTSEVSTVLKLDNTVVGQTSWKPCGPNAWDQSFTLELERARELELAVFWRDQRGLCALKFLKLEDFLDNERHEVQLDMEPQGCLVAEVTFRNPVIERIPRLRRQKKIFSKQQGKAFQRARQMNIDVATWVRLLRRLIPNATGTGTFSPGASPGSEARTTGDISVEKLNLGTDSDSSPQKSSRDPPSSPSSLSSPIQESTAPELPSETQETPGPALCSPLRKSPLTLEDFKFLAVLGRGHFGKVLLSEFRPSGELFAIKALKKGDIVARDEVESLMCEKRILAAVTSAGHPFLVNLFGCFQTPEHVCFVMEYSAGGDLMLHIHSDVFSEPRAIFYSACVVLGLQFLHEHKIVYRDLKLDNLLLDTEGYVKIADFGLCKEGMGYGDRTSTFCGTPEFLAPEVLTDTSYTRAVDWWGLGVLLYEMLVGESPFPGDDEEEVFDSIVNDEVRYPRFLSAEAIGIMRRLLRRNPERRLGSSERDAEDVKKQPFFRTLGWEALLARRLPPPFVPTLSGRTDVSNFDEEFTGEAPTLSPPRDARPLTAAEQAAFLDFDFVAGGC
inactive: [1] -0.077 | [2] 0.079 | [3] 0.069 | [4] 0.015 | [5] 0

PCYT1A (UniProt P49585)
Chain of UniProt P49585 (P49585 whole entry, looked up): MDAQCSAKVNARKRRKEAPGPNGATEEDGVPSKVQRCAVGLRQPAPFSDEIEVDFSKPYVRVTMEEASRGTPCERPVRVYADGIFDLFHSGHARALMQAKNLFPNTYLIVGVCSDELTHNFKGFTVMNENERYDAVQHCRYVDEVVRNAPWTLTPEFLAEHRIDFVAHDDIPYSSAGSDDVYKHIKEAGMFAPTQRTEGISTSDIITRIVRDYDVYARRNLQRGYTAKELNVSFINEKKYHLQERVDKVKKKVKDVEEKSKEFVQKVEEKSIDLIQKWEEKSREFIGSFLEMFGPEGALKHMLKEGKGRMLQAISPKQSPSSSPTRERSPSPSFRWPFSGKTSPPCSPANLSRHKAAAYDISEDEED
inactive: [1] -0.035 | [2] 0.005 | [3] 0.056 | [4] -0.012 | [5] 0.019

PEX16 isoform 2 (UniProt Q9Y5Y5)
Chain of UniProt Q9Y5Y5 (Q9Y5Y5 whole entry, looked up): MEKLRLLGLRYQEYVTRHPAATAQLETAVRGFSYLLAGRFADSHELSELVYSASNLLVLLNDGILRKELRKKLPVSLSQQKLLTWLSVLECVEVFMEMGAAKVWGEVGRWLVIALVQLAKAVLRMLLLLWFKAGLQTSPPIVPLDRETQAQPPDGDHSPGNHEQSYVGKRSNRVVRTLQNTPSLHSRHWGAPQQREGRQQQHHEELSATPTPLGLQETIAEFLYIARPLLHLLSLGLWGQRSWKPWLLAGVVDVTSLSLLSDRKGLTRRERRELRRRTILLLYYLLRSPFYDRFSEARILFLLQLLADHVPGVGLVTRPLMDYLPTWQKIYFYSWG
inactive: [1] -0.01 | [2] 0.095 | [3] 0.087 | [4] -0.031 | [5] -0.048

PKM (UniProt P14618)
Chain of UniProt P14618 (P14618 whole entry, looked up): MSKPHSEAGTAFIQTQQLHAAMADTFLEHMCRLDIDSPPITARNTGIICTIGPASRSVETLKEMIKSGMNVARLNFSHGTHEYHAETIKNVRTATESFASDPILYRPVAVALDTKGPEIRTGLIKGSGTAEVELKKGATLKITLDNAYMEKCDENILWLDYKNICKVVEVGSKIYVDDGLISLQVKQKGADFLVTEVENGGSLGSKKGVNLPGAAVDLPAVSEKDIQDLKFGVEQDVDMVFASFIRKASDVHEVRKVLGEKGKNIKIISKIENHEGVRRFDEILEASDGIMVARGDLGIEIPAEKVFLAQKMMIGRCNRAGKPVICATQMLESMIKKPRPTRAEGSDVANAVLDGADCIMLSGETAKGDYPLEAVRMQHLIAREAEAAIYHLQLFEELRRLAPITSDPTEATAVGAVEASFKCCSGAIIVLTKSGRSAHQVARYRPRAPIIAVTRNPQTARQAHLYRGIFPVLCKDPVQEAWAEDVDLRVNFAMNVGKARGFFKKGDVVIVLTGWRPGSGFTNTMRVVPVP
inactive: [1] -0.008 | [2] 0.032 | [3] 0.004 | [4] -0.005 | [5] 0.026

PPID (UniProt Q08752)
Chain of UniProt Q08752 (Q08752 whole entry, looked up): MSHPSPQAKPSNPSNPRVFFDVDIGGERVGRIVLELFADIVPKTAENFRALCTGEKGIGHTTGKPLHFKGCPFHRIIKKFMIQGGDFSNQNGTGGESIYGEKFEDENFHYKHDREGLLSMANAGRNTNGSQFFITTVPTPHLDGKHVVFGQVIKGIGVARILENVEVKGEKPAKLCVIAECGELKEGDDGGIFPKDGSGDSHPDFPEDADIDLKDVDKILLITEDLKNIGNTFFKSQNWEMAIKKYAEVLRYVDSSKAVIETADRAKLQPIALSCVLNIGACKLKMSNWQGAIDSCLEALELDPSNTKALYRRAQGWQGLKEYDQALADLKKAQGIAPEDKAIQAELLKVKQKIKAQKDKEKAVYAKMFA
inactive: [1] -0.079 | [2] 0.031 | [3] 0.036 | [4] -0.035 | [5] -0.031

PCBP2 (UniProt F8VRH0)
inactive: [1] -0.033 | [2] -0.18 | [3] -0.013 | [4] 0.085 | [5] 0.026
